# Experimental data from PubChem BioAssay (NCI).
# This is part of a sample that, as a whole, favours compounds with a hit. Of some 83,000 tested, about 20% had one in any assay.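 Growth was measured after 48 h exposure to one concentration of compound in 96-well plates. Values under 10 count as active.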 A number with no mark means an inactive call. Activity calls are given as the source filed them.
# Experiments:
# Assay in all cases: NCI-60 one-dose screen, 48 h (100 = growth as untreated, 0 = no growth, -100 = all killed)
# Conditions in all cases: 10 µM unless noted
# [1] = tested on: SR leukemia
# [2] = tested on: OVCAR-8 ovarian
# [3] = tested on: OVCAR-5 ovarian
# [4] = tested on: OVCAR-4 ovarian
# [5] = tested on: SK-OV-3 ovarian
# [6] = tested on: IGROV1 ovarian
# [7] = tested on: OVCAR-3 ovarian
# [8] = tested on: NCI/ADR-RES ovarian
# [9] = tested on: HS 578T breast
# [10] = tested on: RPMI-8226 leukemia
Structure (SMILES),growth [1],growth [2],growth [3],growth [4],growth [5],growth [6],growth [7],growth [8],growth [9],growth [10]
COc1c(O)cc2c(c1CC=C(C)C)OC(=O)c1c(cc(O)c(CC=C(C)C)c1O)O2,-21.4% (active),42.4%,72%,43.8%,86.7%,69.6%,34.2%,-13.7% (active),,
COc1ccc(/C=C/C(=O)c2cccc(NS(C)(=O)=O)c2)cc1,-10.2% (active),,94.9%,81.5%,110%,7.92% (active),78.1%,85.2%,83.2%,
CN(C)c1ncnc2c1ncn2C1CCCCO1 (stereo not drawn),87.7%,107%,104%,104%,107%,112%,113%,108%,,
CS(=O)(=O)N1CCN(Cc2cc3nc(-c4cccc5[nH]ncc45)nc(N4CCOCC4)c3s2)CC1 (tested in a mixture with another compound),23.2%,26.1%,21.5%,39.7%,-25.6% (active),-30.2% (active),12.4%,29.6%,,
CCN(CC)c1ccc(/C=C/C(=O)c2cccc(NS(C)(=O)=O)c2)cc1,-4.7% (active),,64.4%,42.2%,51.1%,9.33% (active),48.5%,26.4%,28.5%,
O=C1OC(Oc2ccccc2)(c2ccccc2)c2ccccc21 (stereo not drawn),79.1%,102%,99.6%,,106%,107%,97%,100%,101%,
O=C1NC(=O)/C(=C\c2ccco2)S1,113%,105%,95.9%,121%,97.1%,114%,106%,103%,,
CN(C)CCC(=O)Nc1ccc(-n2cc(-c3cccc(NC(=S)Nc4cccc(-c5cn(-c6ccc(NC(=O)CCN(C)C)cc6)nn5)c4)c3)nn2)cc1,25.9%,97.3%,113%,,115%,85.5%,94.6%,113%,137%,
CCOc1cc(/C=C/C(=O)C(C(=O)/C=C/c2ccc(OC(=O)CNc3nnc(C)s3)c(OCC)c2)C(=O)CNc2nnc(C)s2)ccc1OC(=O)CNc1nnc(C)s1,,2.17% (active),-11.7% (active),23.1%,43.6%,-53.7% (active),11.3%,7.78% (active),10.1%,-68.3% (active)
C[C@]12CC[C@H](O)CC1=CC[C@@H]1[C@@H]2CC[C@]2(C)C(c3cccnc3)=CC[C@@H]12,0.438% (active),,92.3%,49.7%,87.8%,43.5%,56.1%,49.9%,13.6%,
c1ccc(Nc2ccc(Nc3nc(-c4ccccc4)nc4ccccc34)cc2)cc1,,76.3%,81.5%,94.1%,107%,96.7%,101%,79%,92.9%,48.9%
O=C(Nc1nn2c(-c3cc(C(F)(F)F)cc(C(F)(F)F)c3)nnc2s1)C1CCCC1,,12%,18.6%,18.8%,5.54% (active),40%,22.9%,2.45% (active),21.6%,20.5%
CCSCC1CC(O)(c2ccccc2)C(c2ccccc2)C(c2ccc(Cl)cc2)O1 (stereo not drawn),,-11.2% (active),24.7%,33.8%,9.49% (active),32.6%,-26.4% (active),17.1%,-11% (active),4.54% (active)
BrC1CC(Br)c2c1c1c(c3c2C(Br)CC3Br)C(Br)CC1Br (stereo not drawn),,85.2%,99.2%,106%,102%,-20.2% (active),150%,91%,93.6%,92.9%
C=CCN(/C=C/CN(CC=C)CC=C)CC=C,,95.8%,104%,91.7%,103%,96.3%,105%,107%,109%,95.8%
O=C1C2C(C(=O)N1CC[Se][Se]CCN1C(=O)C3C(C1=O)[C@H]1C=C[C@@H]3C1)[C@H]1C=C[C@@H]2C1 (stereo partly drawn),,-80.7% (active),-15.4% (active),-33.3% (active),-50% (active),-47.2% (active),-58% (active),-10.9% (active),-11.4% (active),-43.7% (active)
CC(=O)Nc1cc2c3c(cccc3c1)-c1ccccc1-2,81.6%,,85.6%,71.5%,105%,59%,92.8%,84.5%,112%,
COc1ccc(-c2nc3sc4c(c3c(=O)[nH]2)CCCCCC4)cc1,,70.7%,83.8%,50.4%,48%,63.1%,44.2%,51.2%,58.4%,72%
CCCCCc1c(C)[nH]c(/C=C2\N=C(c3ccc[nH]3)C=C2Oc2ccccc2)c1C,,-90.2% [100 µM] (active),-99.8% [100 µM] (active),-74.7% [100 µM] (active),-54.7% [100 µM] (active),-31.6% [100 µM] (active),-93.4% [100 µM] (active),-77.1% [100 µM] (active),-7.4% [100 µM] (active),-31.5% [100 µM] (active)
Cc1[nH]c(=O)[nH]c(=O)c1CCSSCCc1c(C)[nH]c(=O)[nH]c1=O,,107%,110%,117%,103%,99.8%,117%,104%,142%,104%
CC(=O)O[C@H]1CC[C@@]2(C)C(=CC[C@@H]3[C@@H]2CC[C@]2(C)C(c4cccnc4)=CC[C@@H]32)C1,30.8%,,95.6%,47.2%,76.7%,62.6%,70.3%,45.4%,-7.37% (active),
CC(NC(=O)Oc1cccc2ccccc12)c1ccccc1 (stereo not drawn),,96.9%,123%,97.4%,111%,116%,103%,97.6%,107%,109%
N/C(=N\c1nc2ccccc2s1)NC(=O)Nc1ccccc1Cl,,15.5%,32.5%,69.3%,31.8%,20.8%,-14.2% (active),6.38% (active),30%,10.1%
CC[C@@H](C)/C=C(C)/C=C/C(=O)c1c(O)c(-c2ccc(O)cc2)cn(OC2CC(=O)CCC(C)OC(=O)CC2O)c1=O (stereo partly drawn),7.95% (active),,53.8%,,,4.73% (active),18.7%,5.21% (active),35.1%,
COc1ccc2c(c1)sc1nc(-c3ccc(N(C)C)cc3)cn12,,95.2%,98.8%,97.8%,82.6%,15.8%,88.5%,76.8%,122%,33%
Clc1ccc(C2c3ccccc3-c3nccn32)c(Cl)c1 (stereo not drawn),,84.1%,114%,47.3%,84.7%,77.1%,55%,61.5%,73.7%,26.5%
CCN(Cc1cccc(S(=O)(=O)[O-])c1)c1ccc(C(=C2C=CC(=[N+](CC)Cc3cccc(S(=O)(=O)O)c3)C=C2)c2ccccc2S(=O)(=O)O)cc1,,104%,94.5%,93.4%,102%,110%,102%,102%,106%,100%
COc1ccc(-c2c3c(N)nc(-c4ccncc4)nc3nc3c2c(C)nn3-c2ccccc2)cc1,,63.2%,64.7%,11.4%,53.4%,77%,22.4%,74.5%,71.2%,84.3%
